Screens: PubChem, several laboratories
Compounds with a hit are over-represented: about 28% of the library has one in this group of screens.
CYP2C9 activ: human CYP2C9 activators, primary screen, biochemical, luminescence; Cytochrome P450 2C9 (Homo sapiens), P11712; 96,000 compounds, 1.4% hits; activation factor at 5 µM; recombinant CYP2C9, luciferin-H conversion; stronger effect = higher value; factor 1 = untreated enzyme, 0 = blocked;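 active = activation factor of 2 or more for CYP2C9 at a 5 µM dose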;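 note: 0 = sulfaphenazole-blocked wells and 1 = vehicle-only wells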
Target sequence (P11712 whole entry, looked up): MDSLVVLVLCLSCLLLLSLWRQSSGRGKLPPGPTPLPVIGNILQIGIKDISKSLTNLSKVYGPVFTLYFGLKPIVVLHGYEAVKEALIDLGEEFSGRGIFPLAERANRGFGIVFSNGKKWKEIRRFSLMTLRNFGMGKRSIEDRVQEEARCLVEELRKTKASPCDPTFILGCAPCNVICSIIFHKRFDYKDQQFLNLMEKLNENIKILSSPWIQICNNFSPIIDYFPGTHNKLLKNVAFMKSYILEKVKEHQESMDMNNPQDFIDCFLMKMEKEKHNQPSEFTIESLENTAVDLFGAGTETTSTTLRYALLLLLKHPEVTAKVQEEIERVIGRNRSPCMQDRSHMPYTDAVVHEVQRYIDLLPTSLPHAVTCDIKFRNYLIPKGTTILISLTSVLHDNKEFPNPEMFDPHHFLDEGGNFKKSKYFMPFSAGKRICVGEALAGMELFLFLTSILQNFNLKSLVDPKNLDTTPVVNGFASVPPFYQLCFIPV
CYP2C19 inhib: blockers of cytochrome P450 2C19 activity – biochemical, luminescence, ADME assay, primary screen; inhibition, % at 5 µM; AID 778, 2007; 96,000 compounds, 21% hits; CYP2C19 Supersomes, luciferin-H EGE luminescence, 30 min;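 active = CYP2C19 inhibition above a set limit at 5 µM in the primary screen, cut at about 50% in these data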;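 note: plate controls were negative control wells for no effect and 2.5 mM tranylcypromine positive control for full effect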
CYP2C9 inhib: blockers of cytochrome P450 2C9 activity – biochemical, luminescence, ADME assay, primary screen; inhibition, % at 5 µM; AID 777, 2007; 96,000 compounds, 20% hits; CYP2C9 Supersomes, luciferin-H conversion;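 active = blocking of liver enzyme CYP2C9 beyond about 50% at 5 µM, limit read from the data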
PLK1 PBD inh: Plk1 polo box domain binding inhibitors, primary screen, biochemical, fluorescence polarization; AID 693, 2007; 97,000 compounds, 0.13% hits; Serine/threonine-protein kinase PLK1 (Homo sapiens), P53350; inhibition, %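 (tested at about 20 µM)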; Plk1 PBD phosphopeptide binding; in the data active = inhibition above about 34%, passing the limit was not always enough
PLK1 inh: human PLK1 kinase inhibitors, primary screen, biochemical, TR-FRET; inhibition, % at 10 µM; 97,000 compounds, 0.53% hits; recombinant PLK1 kinase, TR-FRET peptide phosphorylation;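 active = inhibition of 50% or more in the single-concentration screen; inactive = inhibition below 50%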;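 note: 0% = DMSO max control and 100% = H-89 dihydrochloride min control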
CYP2C19 act: human CYP2C19 activators, primary screen, biochemical, luminescence; activation factor at 5 µM; AID 1025, 2008; recombinant CYP2C19, luciferin-H EGE luminescence; stronger effect = higher value; 0 = fully inhibited enzyme, 1 = untreated enzyme; 96,000 tested, under 10 active; Cytochrome P450 2C19 (Homo sapiens), P33261;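 active = activation factor of at least 2 at 5 µM in the primary screen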;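 note: 0 = wells with 2.5 mM tranylcypromine and 1 = vehicle-only wells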
Active calls of the source: *; . = no result shown.

SMILES | CYP2C9 activ | CYP2C19 inhib | CYP2C9 inhib | PLK1 PBD inh | PLK1 inh | CYP2C19 act
CC1(C)Cc2ccccc2C(NNC(=O)c2ccncc2)=N1 | 1 | 0 | -2 | -7 | -13 | 1
O=C(C1CCCN(S(=O)(=O)c2ccc(F)cc2)C1)N1CCCC1 (configuration not stated) | 1.1 | 8 | -8 | 0 | -2 | 0.9
CCCCOC(=O)n1ccc(C(=O)Nc2ccccc2OC)n1 | 2.1* | 10 | -111 | -28 | -7 | 0.9
CCOC(=O)C1=C(C)NC(=O)NC1C1CC=CCC1 (configuration not stated) | 0.8 | 52* | 20 | -2 | -4 | 0.5
CCN(CC)S(=O)(=O)c1cccc(-c2nnc(SC(C)C(N)=O)n2CCc2ccccc2)c1 (configuration not stated) | 0.4 | 46 | 56* | -10 | 7 | 0.5
CNc1nc(CCN2C(=O)c3ccccc3C2=O)cs1 | 0.9 | 82* | 7 | 3 | 2 | 0.2
Cc1ccc(SCc2cc(=O)n3[nH]cnc3n2)cc1 | . | . | . | -15 | -6 | .
Cc1ccc(Cl)cc1N1CCN(C(=O)c2ccc(CN3CCOCC3)cc2)CC1 | 0.3 | 60* | 67* | -17 | 10 | 0.4
N#Cc1nc(Cc2cccc3ccccc23)oc1NCCCN1CCOCC1 | 0.8 | 26 | 21 | 22 | -11 | 0.7
COc1ccc2nc(NC(=O)Cn3cnc4c(=O)n(C)c(=O)n(C)c43)sc2c1 | 1 | 19 | -4 | 5 | 1 | 0.8
Cc1ccc(NCc2nnc(SCC(=O)Nc3ccccc3)n2CC2CCCO2)c(C)c1 (configuration not stated) | 0.5 | 52* | 49 | -5 | -2 | 0.5
Nc1c(S(=O)(=O)c2cccs2)c2nc3ccccc3nc2n1Cc1ccc2c(c1)OCO2 | 0.1 | 42 | 91* | -17 | -225 | 0.6
Cc1cc(NC(=O)c2ccccc2Cl)no1 | 1.3 | -18 | -27 | -13 | -8 | 1.2
CCn1cc(C(=O)NCc2ccco2)c(=O)c2cc(S(=O)(=O)N3CCC(C)CC3)ccc21 | 0.3 | 13 | 66* | -4 | -6 | 0.9
CCCc1cc2c(cc1NC(=O)c1ccc(Br)cc1)OCO2 | 0.9 | 87* | 11 | -18 | -4 | 0.1
O=C1COc2ccccc2N1Cc1ccccc1Cl | 0.8 | 80* | 22 | . | . | 0.2
CCCOC(=O)c1ccc(Oc2cn[nH]c2-c2ccc(OC)cc2O)cc1 | 0 | 97* | 99* | 17 | -6 | 0
CCN(CC)CC(=O)NN=C(c1ccccc1)c1ccccc1 | 1 | -6 | -3 | -8 | -9 | 1.1
Cc1cccc(NS(=O)(=O)c2ccc(C)c(C(=O)OCC(=O)Nc3cc(C)on3)c2)c1 | 0.1 | 89* | 94* | -11 | -10 | 0.1
N#CCN1CCN(CCC(=O)Nc2ccc(OCc3ccccc3)cc2)CC1 | 0.9 | 8 | 6 | -12 | 0 | 0.9
Cc1nc(NC(=O)CCCC(=O)Nc2nc(C)c(C)s2)sc1C | 0.2 | 18 | 81* | -3 | -12 | 0.8
CC(=O)Nc1c(C#N)c(C(C)(C)C)cn1C | 1.2 | -10 | -22 | -3 | -8 | 1.1
O=C(COC(=O)[C@H](Cc1ccccc1)NS(=O)(=O)c1ccccc1F)NC1CCCCC1 | 0.5 | 17 | 46 | 14 | -4 | 0.8
O=C(C1COc2ccccc2O1)N1CCN(Cc2ccc3c(c2)OCO3)CC1 (configuration not stated) | 1 | 14 | 3 | . | . | 0.9
O=C(Nc1cccc(NC(=O)c2ccccc2[N+](=O)[O-])n1)c1ccccc1[N+](=O)[O-] | 0.6 | 30 | 43 | 12 | -6 | 0.7
SMILES | CYP2C9 activ | CYP2C19 inhib | CYP2C9 inhib | PLK1 PBD inh | PLK1 inh | CYP2C19 act
COc1cccc(CNC(=O)C2CCN(S(=O)(=O)N3CCCC3)CC2)c1 | 0.8 | 5 | 16 | . | . | 1
N#Cc1cn(CCCOc2ccccc2)c2ccccc12 | . | . | . | 1 | -9 | .
CN(C)c1cccc(C(=O)Nc2ccc3nc4n(c(=O)c3c2)CCCCC4)c1 | 0.2 | 76* | 76* | -13 | -5 | 0.2
COc1ccc(-c2nn(-c3ccccc3)cc2/C=N/NC(=O)c2ccc3c(c2)OCO3)cc1 | 0.3 | 37 | 70* | -23 | -5 | 0.6
Cc1cccc(C(=O)Nc2cccc(-c3cnc4ccccc4n3)c2)c1 | 1 | -6 | -3 | 7 | -10 | 1.1
COCc1cc(Sc2ccc(Br)cc2)nc(-c2ccccc2)n1 | 0.6 | 3 | 40 | -2 | -10 | 1
CCOC(=O)C1C(=O)C=C(c2ccc(Br)cc2)CC1c1ccco1 (configuration not stated) | 0.7 | 25 | 28 | 9 | 1 | 0.7
CC(=O)NS(=O)(=O)c1cccnc1Nc1ccc(Cl)c(Cl)c1 | 0.3 | 4 | 71* | -3 | -8 | 1
CCOC(=O)c1ccccc1NC(=O)CSc1nnc(COc2ccccc2)n1CC | 1 | 89* | 2 | -14 | -11 | 0.1
Cc1cc(N2CCCCCC2)nc2ccccc12 | 1 | 21 | 0 | 10 | -19 | 0.8
COc1cccc(-c2cn3nc(C)c(C)nc3n2)c1 | 0.5 | 83* | 50 | -19 | -9 | 0.2
Cc1ccc(NC(=O)/C(Cl)=C\c2ccccc2)cc1 | . | . | . | . | -19 | .
Cc1ccc(C(=O)NCCc2csc(-c3cccnc3)n2)cc1 | 0.4 | 47 | 63* | -29 | -14 | 0.5
O=S(=O)(Nc1ccc(S(=O)(=O)N2CCOCC2)cc1)c1ccccc1 | 0.5 | 7 | 46 | 4 | 0 | 0.9
CCOc1ccc(NC(=O)CSc2nc3c(c(=O)n2C)SC(C)C3)cc1 (configuration not stated) | 0.5 | 11 | 47 | . | . | 0.9
C=CCOC(=O)/C(=C/c1ccco1)NC(=O)/C=C/c1ccccc1 | 0.3 | 77* | 73* | 27 | -3 | 0.2
Nc1nc(-c2ccc(Cl)cc2)cc(C(F)(F)F)n1 | 0.9 | 34 | 14 | 15 | -15 | 0.7
COCCCN1C(=O)C(=O)/C(=C(/O)c2ccc(OC)cc2)C1c1ccc(O)c(OC)c1 (configuration not stated) | 1 | -7 | 0 | -15 | -6 | 1.1
Cc1cc(Cl)c(S(=O)(=O)N2CCSCC2)cc1OCC(N)=O | 3* | 26 | -205 | -19 | 1 | 0.7
N#Cc1ccsc1NC(=O)CSc1nnc(-c2ccccc2)o1 | 0.2 | 28 | 85* | -18 | -4 | 0.7
Cn1c(N2CCC(C(N)=O)CC2)nc2c1c(=O)n(Cc1ccc(Br)cc1)c(=O)n2C | . | . | . | 22 | -16 | .
O=C(CSc1ccc(Cl)cc1)Nc1cccc(NC(=O)c2ccco2)c1 | 0.2 | 39 | 77* | 27 | -7 | 0.6
CC1=C(C(=O)NC2CCCC(C)C2C)C2(CCCCC2)OC1=O (configuration not stated) | 0.9 | 18 | 10 | -23 | -5 | 0.8
